The campaign covered roughly 220,000 compounds. About 2,600 (1.2%) were called active. This is one part of a sample in which actives are shown more often than they occur. A number with no mark means an inactive call.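 Rule for the calls: active = activation above the mean of all tested compounds plus 3 SD, set per screening run (cut at about 8.8% in these data); inactive = the rest.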
Target: Wee1-like protein kinase (Homo sapiens) (UniProt P30291)
Assay: Wee1 degradation inhibitors, primary screen, cell-based, HeLa, Wee1K328M-luciferase, luminescence (AID 1321);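 note: cells exposed to compound for 20 h before luminescence read; 0% = DMSO alone and 100% = MG132 at 30 µM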
Conditions: HeLa Luc-Wee1K328M stability, at 5 µM, active compounds read high, 100% = proteasome inhibitor MG132 effect

Row | SMILES | reporter increase
1 | Oc1ccc2ccccc2c1C=Nc1ccccc1 | -2.84%
2 | [O-][N+]12CCCCC1CCCC2CO (stereo not given) | -2.55%
3 | CN(Cc1nc(-c2cnccn2)no1)Cc1n[nH]c2c1CCCCC2 | -0.67%
4 | CCn1c(SCC(=O)N/N=C/c2ccccc2OCC(=O)O)nnc1-c1ccc(C(C)(C)C)cc1 | 0.66%
5 | CCCCOc1ccc(CON(C(C)=O)C(C)=O)cc1Cl | -0.35%
6 | NNC(=O)C1CCCn2c1nc1sc3c(c1c2=O)CCCC3 (stereo not given) | -0.79%
7 | Cc1cc(C)c2c(-n3cccc3)c(NC(=O)OCc3ccccc3)sc2n1 | -2.38%
8 | CNC(=O)c1csc(Cc2c(Cl)sc3ccc(Cl)cc23)n1 | 0.14%
9 | C=CCSc1nc(N)cc(=O)[nH]1 | 0.5%
10 | Cc1cccc(C2C3=C(CCCC3=O)N=C3c4ccccc4C(=O)C32)c1 (stereo not given) | 2.45%
11 | Cc1cc(C)c2nc(NC(=O)c3ccc4c(c3)OCO4)sc2c1 | -0.87%
12 | COc1ccccc1NC(=O)c1ccc(C)s1 | -0.54%
13 | COc1cc(OC)c(OC)cc1/C=N/Nc1ncnc2c1[nH]c1ccc(C)cc12 | 0.2%
14 | CCCC1CCC(=NNC(=S)NCCc2ccccc2)CC1 (stereo not given) | -0.9%
15 | S=c1nc2ccccc2c2nc(-c3cccnc3)[nH]n12 | 1.58%
16 | O=C(COC(=O)c1ccc(S(=O)(=O)Nc2ccccc2)cc1)NCC1CCCO1 (stereo not given) | -1.62%
17 | Cc1ccc(NNC(=O)c2c(F)cccc2Cl)cc1Cl | 0.76%
18 | COC(=O)CC1=NN(c2nc(C)cc(C)n2)C(=O)C1 | 15.3% (active)
19 | COc1ccc(C(=O)N/N=C(\C)CC(=O)Nc2ccc(Cl)cn2)cc1 | 0.12%
20 | COc1ccc2nc(Nc3nc4ccc(NC(C)=O)cc4s3)sc2c1 | 10.4% (active)
21 | CC(C)Oc1ccc(C(=O)NC(C)(C)CO)cc1 | -0.33%
22 | O=C(COC(=O)c1ccc[nH]c1=O)Nc1ccc2c(c1)OC(F)(F)O2 | 7.03%
23 | CCOC(=O)C1CCN(c2c(Nc3cc(C)cc(C)c3)c(=O)c2=O)CC1 | -2.25%
24 | O=C(O)C(NS(=O)(=O)c1cccc2nsnc12)c1ccccc1 (stereo not given) | -0.72%
25 | O=C(c1ccco1)N(Cc1nc2ccccc2c(=O)[nH]1)C1CCCC1 | -0.38%

Row | SMILES | reporter increase
26 | Cc1nc(N2CCCCC2)sc1C=O | -0.49%
27 | COc1ccc(/C=N/Nc2nc3ccccc3o2)cc1OC | 4.92%
28 | COc1ccc(-c2noc(-c3ccc(C)cc3)n2)cc1 | -0.18%
29 | Cn1c(=O)c2c(nc(NCc3ccccc3)n2CC(N)=O)n(C)c1=O | -2.48%
30 | Cc1cc(Nc2ccc(N3CCOCC3)cc2)c2cccc(C)c2n1 | 1.6%
31 | COCCOC(=O)c1c(C)oc2cc(Br)c(OCC(N)=O)cc12 | 10.5% (active)
32 | CC(=O)Nc1ccc(NC(=S)NC(=O)/C=C/c2ccccc2)cc1 | -3.02%
33 | O=C(O)Cc1csc(NC(=O)CSc2nnnn2-c2ccc(O)cc2)n1 | -2.13%
34 | COc1ccc(Nc2cc(Cl)ccc2C(=O)O)cn1 | 2.84%
35 | S=C(NNC(=S)NC1CC2C=CC1C2)NC1CC2C=CC1C2 (stereo not given) | -1.36%
36 | C=CCN(C(=O)Nc1ccc2c(c1)nc(C)n2C)c1ccccc1 | -1.11%
37 | O=C(COC(=O)c1ccccc1SCC(=O)NC1CCCCC1)NC1CCCCC1 | 11.2% (active)
38 | Cc1ccc(NC(=O)CS(=O)CC(=O)N(c2ccccc2)C(C)C(=O)NC2CCCC2)cc1 (stereo not given) | 10.2% (active)
39 | OCCC1CN(Cc2cnc(-c3ccccc3)s2)CCN1CCc1ccccc1 (stereo not given) | 9.46% (active)
40 | C#CCNc1ccc(C(=O)OCC)cc1 | -0.22%
41 | COc1ccc(Cc2cc(-c3ccc(F)cc3)n[nH]c2=O)cc1 | -0.9%
42 | OCCC1CN(Cc2ccc(Oc3ncccn3)cc2)CCN1CCc1ccccc1 (stereo not given) | -0.52%
43 | CC(C)c1cc(CN2CCOCC2)cc(C(C)C)c1O | 1.64%
44 | Cc1ccccc1NC(=O)Nc1ccccc1N1CCCCC1 | 2.91%
45 | COc1ccc(NC(=O)/C(Cl)=C(/Cl)S(=O)Cc2ccc(C)cc2)cn1 (stereo not given) | 11% (active)
46 | Cc1ccc(CC2CC(=O)N(c3nc(C)cc(C)n3)C2=O)cc1 (stereo not given) | -2.45%
47 | CC1CC(NC(=O)/C(C#N)=C/c2ccc[nH]2)CC(C)(C)C1 (stereo not given) | 1.3%
48 | Cn1c(SCC(=O)c2ccc(F)cc2)nnc1-c1ccccn1 | -0.76%
49 | CCOC(=O)C(=O)C1C(=O)Nc2ccccc21 (stereo not given) | -1.16%
50 | CN1CCc2nc(SC(C(=O)O)c3ccccc3)c(C#N)c(-c3cccs3)c2C1 (stereo not given) | -1.79%

Row | SMILES | reporter increase
51 | COc1ccc(Cl)cc1CSc1ncn[nH]1 | -0.89%
52 | Cc1cc(C)c2nc(NC(=O)C3CCCO3)sc2c1 (stereo not given) | 9.43% (active)
53 | O=C(Nc1ccccc1)Nc1ccc(C(F)(F)F)cn1 | 0.31%
54 | COc1cccc(N(CC(=O)Nc2cccc(F)c2)S(C)(=O)=O)c1 | 8.9% (active)
55 | CCc1ccc[n+](-c2nc([O-])sc2C=O)c1 | 10.2% (active)
56 | CN(C)S(=O)(=O)c1cccc(NC(=S)NCc2ccc3c(c2)OCO3)c1 | 3.85%
57 | COC(=O)c1c(C)oc(C)c1S(=O)(=O)Nc1ccc(C(C)C)cc1 | -0.82%
58 | Cc1ccc2nc(C)c3c(c2c1)N(c1ccccc1)CC3 | 2.22%
59 | Cc1cc(C(=O)NNC(=S)Nc2ccccc2C)cs1 | 10.1% (active)
60 | Cc1cccc(NC(=O)Nc2ccc3c(c2)OCO3)n1 | 5.09%
61 | CC(C)N(C(=O)c1ccc(-c2ccccc2F)cc1)C(C)C | 1.6%
62 | CN(C)C(=O)c1nc2ccc(Cl)cn2c1CNCc1cccc(OC(F)(F)F)c1 | 0.21%
63 | Cc1nc2cc(NC(=O)Nc3cccc(F)c3)ccc2n1C | -1.84%
64 | COc1ccc(-n2c(=S)[nH]c3sc4c(c3c2=O)CCc2ccccc2-4)cc1 | 8.88% (active)
65 | Clc1ccc(CSc2nnc3c(n2)[nH]c2ccccc23)cc1 | 4.2%
66 | Cc1nnc(SCC(=O)N2c3ccccc3C(C)(c3ccc(Cl)cc3)CC2(C)C)s1 (stereo not given) | 11.3% (active)
67 | Cc1cccc(/C(N)=N/OC(=O)c2ccccc2Cl)c1 | 11.3% (active)
68 | Cc1ccc(N2CCN(S(=O)(=O)N(C)C)CC2)cc1Cl | 13.4% (active)
69 | Cc1cccc(NC(=O)CSc2nnc(CCCCCNC(=O)OC(C)(C)C)o2)c1C | -2.16%
70 | COc1ccccc1P(=O)(c1ccccc1)c1ccccc1NC(C)=O (stereo not given) | 0.01%
71 | CC(=O)Nc1ccc(S(=O)(=O)Nc2nc(-c3ccc(C(C)(C)C)cc3)cs2)cc1 | 3.64%
72 | c1ccc(-n2cccc2)c(N2CCCCC2)c1 | 3.42%
73 | CCC(C(=O)OCC(=O)Nc1ccccc1-c1ccccc1)c1ccccc1 (stereo not given) | 3.65%
74 | C=CCn1c(-c2ccc3[nH]c(C)c(C)c3c2)n[nH]c1=S | -4.16%
75 | Cc1cc(C(F)(F)F)c(C#N)c(SCC(=O)NC2CC2)n1 | -3.28%

Row | SMILES | reporter increase
76 | CCNc1nc(Oc2ccc(C(=O)OC)cc2)nc(N2CCOCC2)n1 | 1.78%
77 | COC(=O)/C=C(\Oc1ccccc1)C1(O)CCCCC1 | -1.22%
78 | CSc1nc2sc3c(c2c(=O)[nH]1)CCc1ccccc1-3 | -0.01%
79 | Fc1ccc(Nc2nnns2)cc1 | -1.03%
80 | CC(=O)Nc1ccc(S(=O)(=O)NC(C)C(=O)OCC(=O)NC2CCCC2)cc1 (stereo not given) | 11.2% (active)
81 | O=C(Nc1ccc(S(=O)(=O)Nc2nccs2)cc1)c1cccc(S(=O)(=O)N2CCOCC2)c1 | -2.58%
82 | COc1ccc(NC(=O)C2=C(C)NC(=O)NC2c2ccccc2[N+](=O)[O-])cc1 (stereo not given) | 0.32%
83 | O=C(CNCCC1=CCCCC1)Nc1ccccc1N1CCCCCC1 | -2.9%
84 | Cn1nc(C(C)(C)C)c(NC(=O)c2sccc2Cl)c1C(C)(C)C | 1.43%
85 | O=S(=O)(c1ccccc1)N1CN(Cc2ccc(F)cc2)c2nc3ccccc3nc21 | 2.39%
86 | CCC(C)Cn1c(O)cc2nn(-c3nc4ccccc4s3)c(=O)c-2c1C (stereo not given) | -4.96%
87 | CCOC(=O)C1CCN(C(c2cc3cc(C)cc(C)c3[nH]c2=O)c2nnnn2C2CCCCC2)CC1 (stereo not given) | 1.1%
88 | COc1ccc(Nc2ncc(C(=O)N3CCN(c4ccccc4OC)CC3)c3ccccc23)cc1 | 8.82% (active)
89 | CC(C)(C)n1nnnc1C(c1cccs1)N(Cc1cccnc1)CC1CCCO1 (stereo not given) | 4.79%
90 | CCOC(=O)c1ccc(NC(=O)Cn2cnc3cc(C)c(C)cc32)cc1 | -1.24%
91 | COc1ccc(NC(=S)Nc2ccccc2Cl)cn1 | 4.13%
92 | Cc1cc(C)nc(S/C=C/C(=O)c2ccccc2)n1 | 1.73%
93 | O=C(NNc1cc(Cl)cc(Cl)c1)c1c(F)cccc1Cl | 9.07% (active)
94 | O=C(CSc1nnc(-c2cccs2)n1-c1ccccc1)N1CCN(C(=O)c2ccco2)CC1 | -2.17%
95 | Cc1ccccc1Nc1nc(N)nc(CSc2ccccc2)n1 | 5.12%
96 | c1c2c(cc3sc(N4CCCCC4)nc13)OCCO2 | -3.23%
97 | O=C(N/N=C/c1ccc([N+](=O)[O-])cc1)C(=O)N1CCCC1 | 9.76% (active)
98 | Cc1ccc(F)cc1NC(=O)N1CCCN(c2ccc(C(F)(F)F)cn2)CC1 | -2.91%
99 | CCN(CC(=O)NC1CCS(=O)(=O)C1)S(=O)(=O)c1ccccc1 (stereo not given) | -0.95%
100 | CC(C)c1csc(CN2CCC(CO)(Cc3ccccc3)CC2)n1 | 11.4% (active)

Source: PubChem BioAssay AID1321 (The Scripps Research Institute Molecular Screening Center, 2008)
